For 92 molecules, inhibition results are on record in PubChem BioAssay AID602449 (Sanford-Burnham Center for Chemical Genomics, 2012).

The whole screen tested about 360,000 compounds, of which about 5,000 (1.4%) were called active.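 Rule for the calls: active = inhibition of 50% or more, scaled per plate between neutral and stimulator controls; inactive = the rest.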 Only a selection was taken, and actives are over-represented in it overall.

The assay can be described thus: mitochondrial permeability transition pore inhibitors, primary screen, biochemical, isolated mouse mitochondria, absorbance (AID 602449).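 Note: 0% = DMSO wells given calcium and 100% = 1 mM EGTA wells.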 Particulars: Ca2+ swelling absorbance, 30 min, at 10 µM, active compounds read high.
Regarding `COc1cc(Cl)c(C)cc1NC(=O)CSc1nnc(CN2CCCC2)o1`, the inhibition (as a rule, the drop in the measured response relative to a control, in per cent) is -2% (inactive).
On to `CCCC[C@@H]1CN=C(N)N1CCc1cc(C(F)(F)F)cc(C(F)(F)F)c1`, for which the inhibition was 88.5% (active).
Take `CC(=O)c1cccc(NC(=S)N2CCN(S(C)(=O)=O)CC2)c1`: the inhibition is 0.1% (inactive).
As for `O=C(NCCc1ccc2c(c1)OCCO2)c1cc2ccccc2o1`, the figure is 74.2% (active).
As for `CCN(CC(=O)Nc1ccccc1OC)C(=O)CC1CC2CCC1C2` (configuration not stated), the figure is 0.6% (inactive).
As for `O=C1CCN(Cc2ccc([N+](=O)[O-])cc2)CCN1[C@H](CO)Cc1ccccc1`, the figure is -0.2% (inactive); as for `COc1ccc(C(=O)O)cc1S(=O)(=O)NC1CCN(Cc2ccccc2)CC1`, -1% (inactive).
For the molecule `CCn1c(=O)n(CC)c2cc(N3CCCC3)c(NC(=O)c3ccccc3Br)cc21`, the inhibition is 0.5% (inactive).
As for `O=C(NCCc1ccccc1)C1CC1`, the figure is -0.4% (inactive).
As for `CCn1c(NC(=O)c2ccccc2)c(-c2cccs2)c(=O)c2ccccc21`, the figure is 1.4% (inactive); as for `C=CCNC(=O)CCCC(=O)NCC=C`, 1.2% (inactive); as for `Fc1cc(F)c2nc(Nc3nc4c(F)cccc4s3)sc2c1`, 94.3% (active).
As for `O=C(COc1ccc(Cl)cc1)NCCS(=O)(=O)N1CCN(c2ccc(F)cc2)CC1`, the figure is 1.5% (inactive); as for `CC1CCN(C2=NC(=O)/C(=C/c3cn[nH]c3-c3ccccc3)S2)CC1`, 0.6% (inactive).
On to `O=C(O)c1ccc([N+](=O)[O-])cc1Sc1ccsc1`, for which the inhibition is 0.7% (inactive).
In the case of `O=C(CSCc1ccc(Br)cc1)Nc1ccc(S(=O)(=O)N2CCCCCC2)cc1` it was 58.6% (active); in that of `COc1cccc(-c2cc3nc(NCc4ccccc4OC)n(C)c(=O)c3s2)c1`, 1.9% (inactive); in that of `C/C(=N\Nc1ccc([N+](=O)[O-])cc1)c1ccc(-n2nncc2C(C)(C)C)cc1`, 20.4% (inactive).
As for `O=C1CCCN1CCCNC(=S)Nc1ccc(F)c(Cl)c1`, the figure is 96.1% (active).
As for `O=C(C[C@H]1C[C@@H]2c3cc(NC(=O)C4CCC4)ccc3O[C@@H]2[C@H](CO)O1)NC1CCCCC1`, the figure is -0.5% (inactive).
Turning to `Cc1ccc(-c2c[n+](=O)c3c(n2[O-])CCC3)cc1`, the inhibition is 0.3% (inactive).
As for `CN(CC(=O)Nc1ccc(S(=O)(=O)N2CCCC2)cc1)Cc1ccc(Cl)c(Cl)c1`, the figure is 3.3% (inactive); as for `COc1ccc(NS(=O)(=O)c2ccc(NC(=S)NC(=O)CC(C)C)cc2)cc1`, 0.5% (inactive); as for `COc1ccc(CCN=C2SCC(=O)N2C)cc1OC`, -1.1% (inactive).
`Cc1ccc(S(=O)(=O)NC2CCCCCC2)cc1C(N)=O`: the inhibition was 1% (inactive).
As for `Cc1nc2c(OCc3ccc(Cl)cc3)cccn2c1N(C)Cc1cccs1`, the figure is 79.6% (active); as for `Cc1nn(-c2ccccc2)c2sc(C(=O)N(Cc3ccco3)C(C)C(=O)NC(C)(C)C)cc12` (configuration not stated), -3.6% (inactive); as for `Cc1cc(Cl)c2oc(C(=O)NC(C)c3ccncn3)c(C)c2c1` (configuration not stated), -0.4% (inactive).
`N=c1n(Cc2ccc(Cl)cc2)c2ccccc2n1CC(O)c1ccco1` (configuration not stated): the inhibition is 83.7% (active).
As for `CN(C)Cc1ccccc1C1(O)c2ccccc2CSc2ccccc21` (configuration not stated), the figure is 52.8% (active); as for `CCN1N=C(c2ccccc2)CCC1=O`, -2.4% (inactive).
As for `CCOC(=O)c1sc2nc(C)nc(SCC(N)=O)c2c1C`, the figure is 0.2% (inactive); as for `COCCOCCn1cnc2ccccc21`, -0.6% (inactive); as for `O=C(COC(=O)CNC(=O)c1ccco1)Nc1ccc(F)cc1`, -1.2% (inactive).
In the case of `COc1cccc(C(=O)CC(=O)C(=O)Nc2ccc([N+](=O)[O-])cc2C)c1` it was -17.7% (inactive).
Turning to `O=C(c1ccc(N2CCCC2=O)cc1)N1CCN(c2ccc(C(F)(F)F)cc2[N+](=O)[O-])CC1`, the inhibition was 74.9% (active).
For the molecule `COc1ccccc1Nc1ncc(C(C)=O)c(C)n1`, the inhibition is -2.1% (inactive).
In the case of `N#C/C(=C\c1cccnc1)C(=O)Nc1ccc(SC(F)F)cc1` it was 7.2% (inactive).
For the molecule `CCN(CC)S(=O)(=O)c1ccc(N(C)CCc2ccc(OC)c(OC)c2)nc1`, the inhibition was -2% (inactive).
As for `CN(C)S(=O)(=O)c1cccc(NC(=O)Cc2ccsc2)c1`, the figure is 0.2% (inactive).
As for `Cc1ccc(C(=O)c2ccc(N3CCN(C)CC3)c([N+](=O)[O-])c2)cc1`, the figure is 0.6% (inactive); as for `Cc1cc(C(=O)OCC(=O)NCc2ccco2)c(C)n1-c1ccccc1`, -0.8% (inactive); as for `O=S(=O)(NCCCc1ccccc1)c1ccc(Br)cc1`, 13.4% (inactive).
In the case of `CCC(c1nnc(SCC(=O)NNC(=O)c2ccccc2)n1Cc1ccccc1)N(C)C` (configuration not stated) it was 1.2% (inactive); in that of `CCNCCC(=O)N1c2ccccc2Sc2ccc(NC(=O)OCC)cc21`, 75.6% (active); in that of `O=C(NNC(=S)NCc1ccccc1)c1ccc(OC(F)F)cc1`, -1.2% (inactive).
As for `O=C(Nc1nc2c(F)cc(F)cc2s1)C1COc2ccccc2O1` (configuration not stated), the inhibition is 63.7% (active).
As for `Cc1ccc(S(=O)(=O)NCc2nc3ccccc3c(=O)n2N)cc1`, the figure is 1.2% (inactive).
In the case of `CCCOc1ccc(Cc2c(O)nc(SC)[nH]c2=O)cc1C` it was 0.9% (inactive); in that of `C#CCCCc1nc2ccccc2c(=O)n1N`, 5.8% (inactive); in that of `CC(C)OCCCNc1ncnc2c1[nH]c1ccc(F)cc12`, 88.4% (active).
As for `O=C(COc1ccc(NC(=O)c2ccccc2[N+](=O)[O-])cc1)c1ccc(F)cc1`, the figure is -1.1% (inactive); as for `Nc1[nH]c(C(=O)c2ccccc2)c(-c2ccc(Br)cc2)c1C(=O)NC1CC1`, 0.8% (inactive).
As for `CCCC1OC23CCCCC2C(C#N)(C#N)C1(C#N)C(=N)O3` (configuration not stated), the inhibition is 0.5% (inactive).
Regarding `O=C(OCC(=O)N1CCCCCC1)c1cccc(Cl)c1Cl`, the inhibition is 3.6% (inactive).
Consider `Cc1ccc(Nc2c(F)c(F)c(F)c(F)c2C(=O)O)c(C)c1`, for which the inhibition was -0.7% (inactive).
In the case of `Cc1nc2c(-c3ccccc3)c(C)[nH]n2c(=O)c1Cl` it was -1% (inactive); in that of `O=C(c1cccc(N2CCCC2=O)c1)N1CCOCC1`, -0.5% (inactive).
As for `CC1(C(=O)NS(=O)(=O)c2cccc(F)c2)CCN1C(=O)Cc1cc(F)ccc1F` (configuration not stated), the figure is -0.4% (inactive).
As for `O=C(COc1ncnc2ccccc12)NC(=O)NCc1ccccc1`, the figure is -0.1% (inactive); as for `CC(=O)N1c2ccc(S(=O)(=O)N3CCCC(C(=O)Nc4ccc(C)cc4C)C3)cc2CC1C` (configuration not stated), 0.4% (inactive); as for `O=C(CCN1C(=O)c2ccccc2C1=O)NNC(=O)c1ccc(Cl)cc1Cl`, -0.8% (inactive).
Consider `O=C(NC1CCN(Cc2ccccc2)CC1)c1ccc(Oc2cc(Cl)cc(Cl)c2)o1`, for which the inhibition is 10.6% (inactive).
As to `FC(F)Oc1ccccc1NC(=S)Nc1cccc(Cl)c1Cl`, the inhibition is 50.2% (active).
In the case of `CC(=O)C1C(c2ccc(Cl)cc2)c2c(n[nH]c2C)CC1(C)O` (configuration not stated) it was 1.5% (inactive).
Turning to `Cc1ccc(NC(=O)c2cccc(S(=O)(=O)N3CCCc4ccccc43)c2)nc1`, the inhibition was -1.2% (inactive).
As for `O=C(CNC(=O)c1ccccc1Br)NNC(=O)c1cccs1`, the figure is -3.3% (inactive); as for `CN1CCC(N(C)C(=O)c2ccc(Cl)c(S(=O)(=O)Nc3ccc(Cl)cc3)c2)CC1`, -0.7% (inactive); as for `COc1cc(OC)cc(C(=O)NC(=S)N2CCN(c3ccc(C(F)(F)F)cc3[N+](=O)[O-])CC2)c1`, 0.6% (inactive).
In the case of `COc1ccc(Cl)cc1NC(=O)CN(C)Cc1ccc(OC)c(OC)c1` it was 0.9% (inactive).
On to `CCCCCCc1cc2cc(-c3nnc(-c4ccccc4)o3)c(=O)oc2cc1O`, for which the inhibition is 96.2% (active).
In the case of `c1ccc2c(C[n+]3csc4ccccc43)cccc2c1` it was -1.7% (inactive); in that of `COc1ccc(NC(=O)CN(C)C(=O)c2ccc(NC3CC3)c([N+](=O)[O-])c2)cc1`, 0.5% (inactive).
For `O=S(=O)(NC(=S)Nc1ccccc1)c1ccc(F)cc1`, the inhibition was -0.7% (inactive).
In the case of `COCCCNC(=O)C1CCN(c2ccc(N3CCOCC3)nn2)CC1` it was 0.3% (inactive).
Consider `CCc1cc2c(NC3CCCC3)ncnc2s1`, for which the inhibition is 87.6% (active).
In the case of `CC(=O)c1c(C)[nH]c(C(=O)OCC(=O)Nc2c(C)cccc2C)c1C` it was 1.5% (inactive); in that of `O=C(Nc1nnc(SCc2ccc(Cl)cc2Cl)s1)C1COc2ccccc2O1` (configuration not stated), 70% (active).
In the case of `O=C(O)c1cc2c(cc1NC(=O)c1c(F)cccc1Cl)OCCCO2` it was -1.5% (inactive); in that of `COC(=O)[C@@H](Cc1ccccc1)NC(=O)NCCc1ccccc1`, 0.6% (inactive).
In the case of `O=C(CCCC(=O)N1CCN(c2cccc(Cl)c2)CC1)c1ccccc1` it was -0.6% (inactive).
Regarding `Cc1ccc(NC(=O)c2sccc2C)cc1[N+](=O)[O-]`, the inhibition was -8.8% (inactive).
In the case of `COC(=O)c1ccccc1Sc1c(/C=N/OCc2ccc(Cl)cc2)c(C(F)(F)F)nn1C` it was 2.3% (inactive); in that of `Cn1c(=O)c(C(=O)Nc2ncccn2)c(O)c2ccccc21`, -1.3% (inactive); in that of `O=C(NC(Nc1nc2ccc([N+](=O)[O-])cc2s1)(C(F)(F)F)C(F)(F)F)c1ccccc1`, 93.7% (active).
In the case of `CNS(=O)(=O)c1ccc(NC(=O)Nc2ccc3c(c2)OCO3)cc1` it was 0.6% (inactive).
In the case of `Nc1nc(CSc2nnnn2-c2ccccc2)nc(Nc2ccccc2)n1` it was 0% (inactive); in that of `O=C(CSc1nnc(-c2cccs2)n1Cc1ccco1)c1ccc2c(c1)OCO2`, -1.2% (inactive); in that of `COCCNc1nc(Nc2ccccc2Cl)c2sc(-c3ccccc3)cc2n1`, 2.1% (inactive).
On to `COc1cc(C(=O)NCC(=O)N2CC=C(c3ccccc3)CC2)cc(OC)c1OC`, for which the inhibition was 0% (inactive).
As for `Cc1ccc(NC(=O)c2ccc(Oc3ncccn3)cc2)cc1`, the figure is 0.4% (inactive); as for `O=C(NCCCN1CCN(c2ccc(F)cc2)CC1)Nc1ccc([N+](=O)[O-])cc1`, 90.9% (active).
